In the supplement of paper PMC12350171:
Where a name gives a salt, the structure may show the parent alone. Unmarked numbers belong to inactive results.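 How the source made its calls: active = AUC significantly below DMSO controls by Student t-fit with adjusted P under 0.01; inactive = not significantly reduced.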

System: Haemophilus parainfluenzae
Assay: growth AUC normalised to DMSO control (fraction of control); higher = less growth inhibition, active = hit call of the paper
Details: 20 µM
How it was run: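 After two anaerobic passages, pathogens were added at a starting OD578 of 0.01 to pre-reduced mGAM plates holding compound at 20 μM with 1% DMSO; hemin and NAD were supplemented for Haemophilus parainfluenzae. Sealed with breathable membranes, plates were read at OD578 hourly for 24 h, in three biological replicates. The trapezoidal rule, applied up to the exponential-to-stationary transition, gave the growth-curve AUC, which was normalised to DMSO controls on the same plate.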

Compound	growth AUC normalised to DMSO control
O=C(c1ccccc1)c1ccc2n1CCC2C(=O)O (stereo not drawn) [Ketorolac tromethamine]	0.972
COc1nc(C)nc(Cl)c1NC1=NCCN1 [Moxonidine]	1.01
CN1CC2c3ccccc3Oc3ccc(Cl)cc3C2C1 (stereo not drawn) [Asenapine maleate]	0.851 (active)
CC(C)(C)NC[C@H](O)COc1ccccc1C1CCCC1 [Penbutolol sulfate]	1.02
Cc1cccc(C)c1NC(=O)CN1CCN(CCCC(c2ccc(F)cc2)c2ccc(F)cc2)CC1 [Lidoflazine]	1.02
O=C(NCCO[N+](=O)[O-])c1cccnc1 [Nicorandil]	0.987
CCOC(=O)C(C)(C)Oc1ccc(Cl)cc1 [Clofibrate]	1.01
O=C(Nc1ccccc1)OCC(CN1CCCCC1)OC(=O)Nc1ccccc1 (stereo not drawn) [Diperodon hydrochloride]	1.02
